High-throughput results deposited in PubChem by National Center for Advancing Translational Sciences (NCATS).
Most compounds without a hit are left out; they make up all but 12% or so of the library.
PI5P4Ka inh = PI5P4K alpha (human) kinase inhibition; PI5P4Kalpha enzyme, ADP-Glo luminescence, 60 min; active compounds read low; P48426; max response, %; hit rate 1.2% among 330,000; active means max response of -50% or lower; inconclusive means between -30% and -50%; inactive means -30% or higher; further: value at the top dose of about 77 µM; on the % scale 0 is the no-effect control and ±100 the full control effect
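Enzyme plus substrate dispensed, test compounds pinned in, then ATP (5 microM final) added. After 60 min at RT, ADP-Glo reagent 1 for 45 min and reagent 2 for 30 min preceded luminescence imaging.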
JMJD2A Tudor = inhibitors of human JMJD2A Tudor domain. O75164. AlphaScreen JMJD2A-Tudor / H3K4me3 peptide binding. Potency, µM (doses to about 114 µM), for the others: top-dose activity change, negative = inhibition, actives largely listed as inhibitors. hit rate 4.4% among 390,000. AID 504339; further: potency means the concentration at half of the fitted maximal effect; on the % scale 0 is the no-effect control and ±100 the full control effect; nearly all actives have a fitted effect of over 50% in size
HP1b chromo inh = blocks HP1-beta chromodomain binding to methylated histone tails. AID 540317. AlphaScreen HP1-beta / biotin-H3K9me3 peptide binding. hit rate 0.56% among 390,000. Potency, µM (top dose mostly 114 µM), inactives show at the highest dose activity change, negative = inhibition, actives largely listed as inhibitors; further: potency means the concentration at half of the fitted maximal effect; nearly all actives have a fitted effect of over 70% in size
Target sequence (P83916 whole entry, looked up): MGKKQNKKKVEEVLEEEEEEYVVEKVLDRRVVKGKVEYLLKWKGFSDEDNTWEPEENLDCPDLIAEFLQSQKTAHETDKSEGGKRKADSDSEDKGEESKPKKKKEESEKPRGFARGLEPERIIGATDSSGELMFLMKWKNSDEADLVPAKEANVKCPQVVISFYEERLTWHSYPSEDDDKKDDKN
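HP1-beta protein (50 nM final) preincubated 30 min at room temperature with biotinylated H3(1-18)K9me3 peptide (50 nM) in PBS pH 7.4, 0.01% Tween-20, then compound added for 30 min. AlphaScreen streptavidin donor/nickel chelate acceptor beads (10 ug/mL final), 30 min dark, luminescence read.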
PLK1 PBD inh = PLK1 (human) polo-box domain binding inhibition. hit rate 2.8% among 360,000. Plk1 PBD binding of FITC phosphopeptide, fluorescence polarization. Potency, µM, for inactives: max response, negative = inhibition, most hits filed as inhibitors. P53350; further: potency means the concentration at half of the fitted maximal effect; series mostly up to about 57 µM; on the % scale 0 is the no-effect control and ±100 the full control effect; nearly all actives have a fitted effect of over 65% in size
Target sequence (P53350 whole entry, looked up, the tested form may be a part): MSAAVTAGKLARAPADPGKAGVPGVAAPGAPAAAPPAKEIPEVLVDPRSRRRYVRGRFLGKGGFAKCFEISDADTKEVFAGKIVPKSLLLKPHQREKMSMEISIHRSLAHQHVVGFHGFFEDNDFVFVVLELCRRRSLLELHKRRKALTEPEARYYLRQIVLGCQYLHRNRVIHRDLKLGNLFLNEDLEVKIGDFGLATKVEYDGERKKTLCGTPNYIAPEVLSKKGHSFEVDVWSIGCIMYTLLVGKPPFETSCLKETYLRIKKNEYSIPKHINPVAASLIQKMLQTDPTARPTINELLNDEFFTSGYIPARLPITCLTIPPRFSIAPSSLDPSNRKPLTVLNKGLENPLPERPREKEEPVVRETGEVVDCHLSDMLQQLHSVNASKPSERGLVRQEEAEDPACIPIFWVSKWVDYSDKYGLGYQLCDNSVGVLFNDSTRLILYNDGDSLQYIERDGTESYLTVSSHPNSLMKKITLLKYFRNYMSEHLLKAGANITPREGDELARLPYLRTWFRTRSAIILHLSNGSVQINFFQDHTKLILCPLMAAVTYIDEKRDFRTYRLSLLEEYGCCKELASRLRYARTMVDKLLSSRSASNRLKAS
BAZ2B inh = BAZ2B (human) inhibition; Q9UIF8; AlphaScreen BAZ2B-H3K14Ac peptide displacement; Potency, µM (top dose mostly 114 µM), for inactives: top-dose activity change, negative = inhibition, actives largely listed as inhibitors; hit rate 4.4% among 360,000; AID 504333; further: potency means the concentration at half of the fitted maximal effect; on the % scale 0 is the no-effect control and ±100 the full control effect; nearly all actives have a fitted effect of over 60% in size
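AlphaScreen displacement: compounds (up to 110uM) incubated 30 min at room temperature with a preformed 50 nM BAZ2B/50 nM biotinylated H3K14Ac peptide complex in PBS pH 7.4 with Tween-20. Donor and acceptor beads at 10 ug/mL final added, 20 min light-protected before reading.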
G9a block = inhibitors of human histone lysine methyltransferase G9a; Potency, µM (highest dose often 102 µM), without a hit: at the highest dose activity, negative = inhibition, actives largely listed as inhibitors; Q96KQ7; G9a H3K9 monomethylation, AlphaScreen, 2 h; hit rate 8.8% among 350,000; AID 504332; further: potency means the concentration at half of the fitted maximal effect; on the % scale 0 is the no-effect control and ±100 the full control effect; nearly all actives have a fitted effect of over 75% in size
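Methyltransferase reactions run at room temperature for 2 h (20 nM enzyme, 500 nM biotin-H3K9 peptide, 20 uM SAM) after a 15 min compound preincubation; product detected by AlphaScreen beads and anti-H3K9me1 antibody.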
* = called active by the depositor; u = inconclusive; x = no result shown; ! = not confirmed by another sample; [ ] = dose if it differs, or a comment. Unless noted, the call rests on the fitted dose curve; in most records, active means well fitted curve in the direction sought with a large enough effect; inconclusive means small, poorly fitted or top-dose-only effect, or another doubt; inactive means no such curve, though single readings can be large; an effect the other way counts as inactive or inconclusive.

SMILES | PI5P4Ka inh | JMJD2A Tudor | HP1b chromo inh | PLK1 PBD inh | BAZ2B inh | G9a block
COCCOC(=O)c1c(C)oc2ccc(OS(C)(=O)=O)cc12 | 1.8 | -13.0% | 29.5% | -2.3% | -23.1% | 33.6%
CCCc1ccc(S(=O)(=O)N2CCN(C(C)C(=O)NCc3ccccc3)CC2)cc1 (configuration not stated) | 11.5 | -24.1% | 13.5% | -6.6% | 7.2% | 56.2µM*
CCN(CC)S(=O)(=O)c1ccc2oc(C(=O)N3CCOCC3)c(C)c2c1 | -7.8 | -8.7%[57.1 µM] | 5.7% | -11.9% | 12.4% | -1.1%[12.7 µM]
COc1ccccc1CNc1nc2nc(C)c(Cl)c(=O)n2[nH]1 | -1.8 | -13.8% | 32.3% | -5.3% | 14.2% | 12.6µM*
Clc1ccc(CNc2ccccc2NCc2ccc(Cl)nc2)cn1 | 0.3 | u | 1.4% | -15.8% | u | 3.16µM*
CC1CC(C)CN(C(=O)c2ccc3c(c2NCCO)C(=O)c2ccccc2C3=O)C1 (configuration not stated) | -6.0 | 14.1µM* | 44.7µM* | -21.1% | u | 28.2µM*
Cn1c(=O)cc(OCC(=O)NCc2ccc(F)cc2Cl)c2ccccc21 | x | -6.4% | 18.2% | x | -2.8% | -48.8%[59 µM]
Cc1ccccc1NC(=O)N1CCN(S(=O)(=O)c2ccccc2)CC1 | -7.6 | u | u | 16.8µM* | -0.2% | -15.4%
COCCCN=C1NN=C(c2cc(C)n(-c3ccccc3F)c2C)CS1 | -3.1 | u | -3.9% | u | 70.8µM* | 50.1µM*
COc1ccc(-c2nnc(SCC(=O)NCCc3ccc(OC)c(OC)c3)nc2-c2ccc(OC)cc2)cc1 | x | u | 6.1% | x | u | 8.91µM*
COc1ccccc1-c1nn2c(-c3cc(-c4ccccc4)n[nH]3)nnc2s1 | x | -10.0%[57.1 µM] | 3.9%[57 µM] | x | x | x
COc1ccccc1CN1CCCC2(CCN(C(=O)c3ccco3)CC2)C1 | x | x | x | x | x | -6.5%[12.7 µM]
COc1ccc(-c2nc3ccc(NC(C)=O)cc3c(=O)n2Cc2cccc(Cl)c2)cc1COc1ccc(NC(C)=O)cc1 | x | 79.4µM* | -4.9% | x | x | x
c1ccc(CCc2nn3c(-c4ccncc4)nnc3s2)cc1 | x | -10.5% | -22.1% | 26.7µM* | 5.3% | u
O=C(Nc1nc(-c2ccccn2)cs1)c1ccco1 | u | 56.2µM* | -22.2% | u | 7.94µM* | 20µM*
CC1CCCN(C(=O)CSc2c3c(nc4cc(Cl)ccc24)CCCC3)C1 (configuration not stated) | x | -7.9% | 32.0% | x | -1.7% | -33.6%[59 µM]
N#CCCN(C(=O)COC(=O)CCNS(=O)(=O)c1ccccc1)c1ccccc1 | -2.5 | 1.0% | 23.0% | -10.1% | 8.9% | 7.9%[2.33 µM]
O=C(Nc1nnc(Cc2ccccc2)s1)C1CCN(C(=O)c2ccco2)CC1 | -10.5 | -20.5% | u | 26.7µM* | -13.1% | 10µM*
CCOc1ccc(Cn2c(=O)sc3ccccc32)cc1OC | 1.8 | 17.7% | 42.8% | 0.9% | 4.3% | x
Cc1cc(C)c(C)c(S(=O)(=O)N2CCN(C(=O)C3CSC4(C)CCC(=O)N34)CC2)c1C (configuration not stated) | -15.9 | -22.1% | -10.1% | -8.8% | -4.3% | -18.0%
O=C(c1ccccc1)c1cnc2ccc(Cl)cc2c1N1CCOCC1 | -4.9 | u | -1.4% | -4.6% | u | 50.1µM*
COc1cc(NC2c3ncccc3C(=O)N2Cc2ccco2)cc(OC)c1OC (configuration not stated) | 2.6 | -20.3% | 20.5% | u | -8.2% | 35.5µM*
C=CCN1C=C/C(=C\C=C(C#N)C#N)c2ccccc21 | -29.7 | 22.4µM* | u | 16.0% | 3.16µM* | u
O=C(NC(=S)Nc1nc(-c2ccccc2)cs1)c1cccnc1 | -28.4 | -16.7% | -5.9% | u | -22.6% | 2.51µM*
COc1ccc(S(=O)(=O)NC(=O)C2(C)CCN2C(=O)C2CCCCC2)cc1OC (configuration not stated) | 8.3 | x | x | 6.7% | x | x
SMILES | PI5P4Ka inh | JMJD2A Tudor | HP1b chromo inh | PLK1 PBD inh | BAZ2B inh | G9a block
Cc1nnc(N/N=C/c2cc(C)n(-c3ccc(F)cc3)c2C)n1N | -3.4 | -29.6% | 1.5% | 3.2% | 50.1µM* | u
Cc1nn(-c2ccc(N3CCCC3)nn2)c(C)c1CCC(=O)N1CCN(c2ccccc2F)CC1 | x | -25.0% | 3.7% | x | -25.9% | 11.9%[59 µM]
CC(=O)Nc1cc(-c2ccccc2)cn2c(-c3ccc(F)c(Cl)c3)cnc12 | -24.9 | x | x | -19.2% | x | x
COc1cc(/C=N/NC(=O)COc2ccccc2C)ccc1OC(=O)c1cccs1 | -1.7 | 24.6% | 13.9% | 1.6% | -27.2% | x
O=S(=O)(CCN1CCN(c2ccccc2O)CC1)c1cc(Cl)ccc1Cl | 2.3 | -22.1% | 21.9% | -5.0% | 0.9% | 44.7µM*
N#Cc1c(N)n(-c2ccc(C(=O)O)cc2)c2nc3ccccc3nc12 | -2.3 | 7.0% | 39.2% | 0.2% | 2.3% | -5.5%[59 µM]
CCOc1ccc(S(=O)(=O)N2CCN(Cc3ccc4c(c3)OCO4)CC2)cc1C | 3.5 | -7.0% | 42.8% | 0.0% | -10.9% | -8.1%
COc1cc(CNCc2ccccn2)ccc1OCC(=O)NC1CCCCC1 | 0.4 | u | 28.4% | -0.5% | 56.2µM* | u
C=CCC1C=C(Cc2ccccc2)CC(CC=C)N1 (configuration not stated) | -1.2 | -17.9% | 25.2% | -12.6% | -10.5% | -48.8%
Cc1ccc(S(=O)(=O)N2CCCCC2C(=O)NCc2ccco2)cc1 (configuration not stated) | -12.7 | -22.2% | -8.0% | -16.1% | -32.0% | 28.2µM*
CCn1c(C)nc2cc(C(=O)N/N=C/c3cccc(OC)c3O)ccc21 | 0.0 | u | -5.6% | -0.2% | -16.3% | 79.4µM*
Nc1cccn2c(-c3ccc(Cl)c(Cl)c3)cnc12 | -18.1 | 50.1µM* | u | 5.97µM* | 39.8µM* | 44.7µM*
O=c1c2ccccc2cnn1Cc1n[nH]c(=S)n1-c1ccc(Cl)cc1 | -11.1 | 22.4µM* | 19.7% | -7.1% | -8.0% | 1.78µM*
CN(Cc1ccco1)C(=O)CSc1nc(C2CC2)n(-c2ccccc2)n1 | -24.1 | -19.3% | 31.1% | -12.2% | u | 31.6µM*
Cc1ccc(OCC(=O)Nc2ccc(C(=O)OCc3cc(=O)n4ccsc4n3)cc2)cc1C | x | -7.3% | 8.2% | x | -9.3% | 21.2%[59 µM]
O=C1c2c(O)cccc2Cc2cccc(O)c21 | -2.5 | -25.2% | 6.6% | -22.4% | u | 2.51µM*!
N#CC1=C(N)S[C@@H](C(=O)c2ccc(F)cc2)[C@@H]1c1cccs1 | x | u | -6.6% | -10.9% | u | 10µM*
N/C(=N\OC(=O)c1ccc2ccccc2c1)c1ccccn1 | -18.4 | -2.1% | 20.4% | 0.4% | -9.9% | -21.5%
N#CC(Cc1ccc(O)c(O)c1)C(=O)N1CCc2ccccc21 (configuration not stated) | x | x | x | x | x | 7.08µM*
O=C(O)CCN1Cc2ccccc2C1=O | 0.4 | u | 5.4% | -10.9% | u | 50.1µM*
CN(C(=O)Cc1ccccc1OC(=O)c1ccccc1)c1ccccc1I | x | -8.3% | 23.1% | x | x | x
